Assay outcomes deposited in PubChem BioAssay by The Scripps Research Institute Molecular Screening Center.
Compounds with a hit are over-represented: about 2.4% of the library has one in this group of screens.
ASK1 primary: inhibitors of human ASK1 kinase. Q99683. AlphaScreen MKK6 phosphorylation by ASK1, luminescence. inhibition, % at 7.44 µM. actives 0.99% (n = 22,000); in the data active means inhibition above about 35%;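 further: 0% = median of compound wells and 100% = no enzyme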
ULK1 primary: blocks human autophagy kinase ULK1; AlphaScreen Atg13 phosphorylation by ULK1, luminescence; inhibition, % at 5.96 µM; AID 1259251; actives 1.9% (n = 30,000); O75385; in the data active means inhibition above about 43%;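 further: 0% = median of compound wells and 100% = no enzyme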
Numbers without * were called inactive; . = no result given.

SMILES	ASK1 primary	ULK1 primary
O=C(Nc1ccc2[nH]ncc2c1)C1CN(Cc2ccccc2)CC1c1ccccc1Cl (stereo not given) (tested in a mixture with another compound)	9.5	-21.6
CC[n+]1c(-c2ccccc2)c2cc(N)ccc2c2ccc(N)cc21	.	62.4*
CCCCCCC(=O)O[C@H]1CC[C@H]2[C@@H]3CCC4=CC(=O)CC[C@]4(C)[C@H]3CC[C@]12C	.	1.4
CCC(CO)NC(=O)[C@@H]1C=C2c3cccc4[nH]cc(c34)C[C@H]2N(C)C1 (stereo not given in full)	.	53.3*
COc1cccc(CNC(=O)c2nn(CC3CC3)c3cc(-c4ccnc(N)n4)ccc23)c1	-16.5	-3.6
COc1ccc(CCN2CCC(=O)CC2)cc1OC	.	-4.2
CCC(CC)N1CCN(Cc2cccc(F)c2)CC1	.	7.5
Nc1nc(/N=C/c2ccc(N(CCCl)CCCl)cc2)n[nH]1	.	-5.7
